Source: PubChem BioAssay (Tox21)
Where “and” joins values, the source holds several entries; their conditions need not be identical. Equal entries are not always repeated. Results filed as inconclusive are left out. A structure can be active in one record and inactive in another. Calls of active or inactive are those of the source. Unless noted, calls follow the shape of the dose curve; as a rule, active = well fitted curve in the direction sought with a large enough effect in the repeat runs; inconclusive = weak or mixed curves; inactive = no such curve, though single readings can be large; an effect the other way counts as inactive or inconclusive.

What was measured:
[1] = qHTS assay to identify small molecule agonists of the hypoxia (HIF-1) signaling pathway - cell viability counter screen (AID 1224844; calls by dose curve; also: nearly all actives have a fitted effect of over 50% in size; also: potency is read from the fitted curve at half-maximal effect)
Method in brief: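 Cytotoxicity measured by CellTiter-Glo ATP luminescence in the wells also read for beta-lactamase signal. Cells were HRE-bla ME-180 (2,000/well, 0.5% dialyzed FBS), exposed to compounds for 17 h at 37C.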

[2] = qHTS assay to identify small molecule agonists of H2AX - cell viability counter screen (AID 1224847; calls by dose curve; also: nearly all actives have a fitted effect of over 30% in size; also: potency is read from the fitted curve at half-maximal effect)
Method in brief: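 Compounds tested at 15 concentrations were incubated 3 hr at 37C with wild-type CHO-K1 cells; cellular ATP-based luminescence (CellTiter-Glo) indicated viability.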

[3] = qHTS RealTime-Glo MT Cell Viability Assay in HepG2 cells - 24 hour (AID 1224867); also: nearly all actives have a fitted effect of over 50% in size; also: potency is read from the fitted curve at half-maximal effect
Method in brief: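 Tox21 10K library screened in qHTS format on HepG2 cells carrying RealTime-Glo reagents. Compounds were added after a 5 h preincubation, and the luminescent signal from continuous culture was measured repeatedly during 40 h treatment.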

[4] = qHTS RealTime-Glo MT Cell Viability Assay in HEK293 cells - 32 hour (AID 1224868); also: nearly all actives have a fitted effect of over 50% in size; also: potency is read from the fitted curve at half-maximal effect
Method in brief: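 Luminescence generated by NanoLuc from substrate produced by living HEK293 cells served as the viability signal. Each value reflects the reading at its stated time point during continuous 40 h compound exposure at 37 C.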

[5] = A CellTox Green Cytotoxicity Assay to monitor cytotoxicity in HEK293 cells - 0 hour (AID 1224869); also: nearly all actives have a fitted effect of over 50% in size
Method in brief: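 Fluorescence from a DNA-binding dye excluded by viable cells was measured repeatedly in the same HEK293 wells (600 cells/well) during continuous compound exposure at 37 C. Each assay gives one read point: 0, 8, 16, 24, 32 or 40 h.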

[6] = qHTS RealTime-Glo MT Cell Viability Assay in HepG2 cells - 40 hour (AID 1224870); also: nearly all actives have a fitted effect of over 50% in size; also: potency is read from the fitted curve at half-maximal effect
Method in brief: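 HepG2 cells (600/well) mixed with RealTime-Glo MT reagent, settled 5 h at 37 C/5% CO2 before compound addition. Nonlytic NanoLuc luminescence from viable-cell prosubstrate reduction read repeatedly during 40 h treatment at 37 C.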

[7] = qHTS assay to identify small molecule agonists of H2AX (AID 1224845; active = well fitted activation curve with a large enough effect in the signal ratio in the repeat runs, not every such curve was filed as active; the % refers to the signal ratio; also: potency is read from the fitted curve at half-maximal effect)
Method in brief: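 Wild-type CHO-K1 cells, plated overnight, exposed 3hr at 37C to 15 concentrations (0.76% DMSO final). Lysed, then HTRF anti-pH2AX (S139) cryptate and anti-H2AX-d2 antibodies, 24 hr room temperature; 665/620 nm emission read.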

[8] = qHTS assay to identify small molecule antagonists of the estrogen related receptor (ERR) signaling pathway from Tox21 library (AID 1224848); also: nearly all actives have a fitted effect of over 50% in size; also: potency is read from the fitted curve at half-maximal effect
Method in brief: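 Compounds dissolved in DMSO are pin-transferred onto ERR reporter cells (2,000 per well) that have settled for 6 h at 37 C. Plates then incubate 18 h at 37 C before ONE-Glo luciferase reagent and a luminescence read 30 min later.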

[9] = qHTS assay to identify small molecule agonists of the estrogen related receptor (ERR) signaling pathway from Tox21 library (AID 1224849; calls by dose curve; also: nearly all actives have a fitted effect of over 15% in size); settings: ERR reporter cell line, ONE-Glo luciferase, 18 h
Method in brief: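 Luminescent agonist read-out (One-Glo, 30-minute room-temperature incubation) following 18-hour compound treatment at 37 C of the ERR cell line, which had been plated 6 hours before dosing.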

[10] = qHTS assay to identify small molecule agonists of the hypoxia (HIF-1) signaling pathway (AID 1224846; active = well fitted activation curve with a large enough effect in the signal ratio in the repeat runs, not every such curve was filed as active; the % refers to the signal ratio)
Method in brief: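 Compounds added to ME-180 cells carrying hypoxia-response-element beta-lactamase reporter (0.5% dialyzed FBS, 5 h preplating), 17 h at 37C; agonist activity detected by CCF4-AM B/G FRET read-out.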
% is scaled to controls: 0 for no effect and ±100 for the full control effect.

CCN(CC)CCOc1ccc(/C(=C(\Cl)c2ccccc2)c2ccccc2)cc1
active: Potency [1] 39.7 µM | Potency [2] 81.7 µM | Potency [3] 28.1 µM and 23.9 µM | Potency [4] 14.1 µM and 19 µM | Potency [6] 17.7 µM and 23.9 µM
inactive: Potency [5]

Nc1nc2ccccc2[nH]1
inactive: Potency [1] | Potency [7] | Potency [3] | Potency [4] | Potency [5] | Potency [6]

Clc1ccc2c(c1)C(N1CCNCC1)=Nc1ccccc1O2
active: Potency [3] 54.9 µM | Potency [4] 43.6 µM and 26.8 µM | Potency [6] 54.9 µM
inactive: Potency [1] | Potency [7]

CN(C)c1ccc(C(=C2C=CC(=[N+](C)C)C=C2)c2ccccc2)cc1
inactive: activity change, positive = activation ([9]; at 42.5 µM (top of the series)) -66.6% and -76.7% and -71.5% | activity change, positive = activation ([9]; at 92.4 µM (top of the series)) -71.3%
active: Potency [1] 11 µM and 5.35 µM | Potency [8] 596 nM [middle of 4 runs] | Potency [3] 11 µM and 8.49 µM and 7.56 µM | Potency [4] 2.13 µM [middle of 4 runs]

CC(C)(C)c1cc(C(C)(C)C)c(O)c(C(C)(C)C)c1
active: Potency [2] 101 µM
inactive: Potency [3] | Potency [4] | Potency [5] | Potency [6]

CC(=O)N[C@@H](CS)C(=O)O
inactive: Potency [1] | Potency [7] | Potency [3] | Potency [4] | Potency [6]

Cc1cc(C2(c3cc(C)c(O)cc3C)OS(=O)(=O)c3ccccc32)c(C)cc1O
61.1 µM (active) and inactive: Potency [8]
inactive: Potency [1] | Potency [10] | Potency [2] | activity change, positive = activation ([9]; at 92.4 µM (top of the series)) -48.1% and -15.2% | Potency [4] | Potency [5] | Potency [6]

CCCCCCCCCCCC[N+](C)(C)C
inactive: Potency [1] | Potency [7] | Potency [5]
active: Potency [4] 6.15 µM and 3.47 µM | Potency [6] 48.9 µM and 49 µM and 43.6 µM

CC[C@H]1CN2CCc3cc(OC)c(OC)cc3[C@@H]2C[C@@H]1C[C@H]1NCCc2cc(OC)c(OC)cc21
active: Potency [4] 15.5 nM and 42.5 nM
inactive: Potency [1] | Potency [2] | Potency [5]

COc1nc(C)nc(Cl)c1NC1=NCCN1
inactive: Potency [1] | Potency [7] | Potency [3] | Potency [4] | Potency [6]

c1ccc2n[nH]nc2c1
inactive: Potency [1] | Potency [7] | Potency [3] | Potency [4] | Potency [6]

CC(C)(C)c1ccc(O)c(C(C)(C)C)c1
active: Potency [1] 43.5 µM | Potency [8] 54.3 µM and 61.1 µM | Potency [4] 38.7 µM
inactive: activity change, positive = activation ([9]; at 92.4 µM (top of the series)) -41% and -33.5% | Potency [5] | Potency [6]

CCCCCCCCCCCCc1ccccc1O
active: Potency [1] 19.5 µM | Potency [7] 55.9 µM and 40.1 µM | Potency [4] 48.3 µM and 49 µM
inactive and 49 µM (active): Potency [6]
inactive and 38.9 µM (active): Potency [3]
inactive: Potency [5]

O=C1Nc2ccccc2C1(c1ccc(O)cc1)c1ccc(O)cc1
49 µM (active) and inactive: Potency [4]
inactive: Potency [7] | Potency [10] | Potency [2] | Potency [3] | Potency [6]

CCCCCCCCCCCCCC[P+](CCCC)(CCCC)CCCC
inactive: Potency [5]
active: Potency [1] 21.8 µM and 21.9 µM | Potency [2] 3.99 µM and 31.8 µM | Potency [3] 21.8 µM and 13.8 µM | Potency [4] 173 nM and 219 nM | Potency [6] 21.8 µM and 11 µM
